Laboratory results published in PubChem BioAssay.
Calls of active or inactive are those of the source.

What was measured:
[1] = target: Albumin (Bos taurus) (UniProt P02769); test: compounds binding labelled BSA control protein – biochemical, small-molecule microarray, Alexa647 label, 635/667 nm fluorescence, artefact control for SMM control protein annotation, profiling panel (AID 1118); settings: BSA-A647 binding, fluorescence 635 nm, higher = more signal;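 further: score merges 667 nm emission intensity and signal-to-noise per printed compound spot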
[2] = probe aXIP binding to arrayed compounds – biochemical, NeuroSMM set, 635/667 nm fluorescence, primary screen (AID 1119); settings: small-molecule microarray, higher = more signal, called active from +8 up or from −8 down;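 further: probe is the protein aXip251-270 applied at 1 µg/mL to compound-printed slides; binding of probe to printed compounds measured as 667 nm fluorescence plus signal to noise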
[3] = probe aNOTCH3 binding on compound microarray – biochemical, small-molecule microarray, 635/667 nm fluorescence, primary screen (AID 1120); settings: higher = more signal;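 further: probe is a biotin-tagged antibody raised against NOTCH3 rather than NOTCH3 protein; score merges spot fluorescence near 667 nm with spot signal to noise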
[4] = probe aNOTCH2 binding on compound microarray – biochemical, small-molecule microarray, 635/667 nm fluorescence, primary screen (AID 1121); settings: higher = more signal;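 further: score merges feature fluorescence read at 667 nm with its signal to noise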
[5] = target: Carbonic anhydrase 2 (Homo sapiens) (UniProt P00918); test: compounds binding carbonic anhydrase 2 – biochemical, small-molecule microarray, Alexa647-labelled CAII, profiling panel (AID 1122); settings: CAII-A647 binding fluorescence, higher = more signal
[6] = COS7 lysate on small-molecule microarray, probe aHis, 635 nm (AID 1123); settings: COS7 cell lysate, fluorescence, higher = more signal;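 further: z-score combines 667nm fluorescence intensity with signal-to-noise per printed compound spot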
[7] = probe aLAP1 signal on lysate-treated microarray – cell lysate, small-molecule microarray, COS7 lysate, primary screen (AID 1124); settings: probe aLAP1, fluorescence, higher = more signal;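 further: lysate comes from COS7 cells expressing LAP1 and is applied at 0.3 µg/mL; score merges spot fluorescence near 667 nm with signal-to-noise over triplicate slides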
[8] = test system: Sam68 (KHDRBS1); test: compounds binding KHDRBS1 protein – biochemical, small-molecule microarray, 635 nm fluorescence, primary screen (AID 1125); settings: higher = more signal;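 further: score merges 667 nm channel intensity with signal to noise over triplicate slides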
[9] = test system: Chordin-like protein 2 (CHRDL2); test: compounds binding chordin-like 2 – biochemical, small-molecule microarray, 635 nm fluorescence, primary screen (AID 1126); settings: fluorescence 635 nm, higher = more signal;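 further: printed compound slides probed with Chrdl2 protein at 4 µg/mL for 1 h at 4 C; score merges 667 nm emission intensity with signal to noise over three replicate slides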
[10] = target: Concanavalin-A (Canavalia ensiformis) (UniProt P02866); test: compounds binding concanavalin A lectin – biochemical, small-molecule microarray, Alexa647 label, 635 nm, artefact control for SMM control protein annotation, primary screen (AID 1127); settings: ConA-A647 binding fluorescence, higher = more signal;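 further: z combines 667 nm emission intensity with signal-to-noise across three replicate slides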
Concanavalin-A (Canavalia ensiformis), sequence (P02866 whole entry, looked up): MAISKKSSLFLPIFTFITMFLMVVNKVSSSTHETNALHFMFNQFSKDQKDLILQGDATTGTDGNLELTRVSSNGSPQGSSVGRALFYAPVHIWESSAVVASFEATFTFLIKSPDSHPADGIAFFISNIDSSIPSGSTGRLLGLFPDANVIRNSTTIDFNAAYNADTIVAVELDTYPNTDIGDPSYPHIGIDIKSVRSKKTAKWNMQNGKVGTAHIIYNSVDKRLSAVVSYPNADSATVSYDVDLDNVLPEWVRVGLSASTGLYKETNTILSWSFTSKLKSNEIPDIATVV

Albumin (Bos taurus), sequence (P02769 whole entry, looked up): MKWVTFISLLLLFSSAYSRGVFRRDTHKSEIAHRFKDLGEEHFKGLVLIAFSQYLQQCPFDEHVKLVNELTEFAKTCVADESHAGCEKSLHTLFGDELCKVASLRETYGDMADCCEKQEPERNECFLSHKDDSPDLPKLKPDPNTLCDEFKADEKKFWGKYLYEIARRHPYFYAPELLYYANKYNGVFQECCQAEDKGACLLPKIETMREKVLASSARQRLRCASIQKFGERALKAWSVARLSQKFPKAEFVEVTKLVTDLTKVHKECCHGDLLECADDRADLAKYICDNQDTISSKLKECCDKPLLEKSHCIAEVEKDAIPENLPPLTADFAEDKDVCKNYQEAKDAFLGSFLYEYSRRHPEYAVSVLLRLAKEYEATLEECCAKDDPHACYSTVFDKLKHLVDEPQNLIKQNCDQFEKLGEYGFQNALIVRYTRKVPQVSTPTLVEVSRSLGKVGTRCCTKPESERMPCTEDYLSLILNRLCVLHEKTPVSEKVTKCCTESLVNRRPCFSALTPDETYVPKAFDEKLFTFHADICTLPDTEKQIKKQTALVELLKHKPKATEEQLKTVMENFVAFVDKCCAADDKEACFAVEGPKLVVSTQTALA

SMILES	composite z-score [1]	composite Z-score [2]	composite z-score [3]	composite z-score [4]	composite z-score [5]	composite z-score [6]	composite z-score [7]	composite z-score [8]	composite z-score [9]	composite z-score [10]
CCOc1cc(C(O)C2C=CC3C(=O)N(c4ccccc4)C(=O)C3N2Nc2ccc([N+](=O)[O-])cc2)ccc1O (stereo not given)	0.839	-0.014 (inactive)	0.0488	-0.0666	0.865	1.78	0.502	0.874	-0.136	0.548
COC(=O)[C@@]1(Cc2ccc(F)cc2)[C@H]2c3cc(C(=O)N(C)C)n(CCc4ccccn4)c3C[C@H]2CN1C(=O)c1ccccc1	-0.0737	0.004 (inactive)	1	0.2	0.827	2.75	0.52	1.29	-0.464	0.542
CC(=O)NCCCC[C@@H]1NC(=O)[C@@H]2C[C@H](C(=O)NCCCCN(C)C)[C@H](c3ccc(O)cc3)N2C1=O	-0.503	0.48 (inactive)	-0.292	-0.14	-0.0303	-0.089	0.765	-0.781	0.46	-0.612
COc1ccc(C(O)C2C=CC3C(=O)N(C)C(=O)C3N2Nc2ccccc2)cc1OCc1ccccc1 (stereo not given)	0.878	0.0582 (inactive)	-0.0714	-0.0128	0.754	1.67	-0.142	1.28	-0.0441	0.949
O=C1O[C@H](c2ccccc2)[C@H](c2ccccc2)N2[C@H]1[C@@H](C(=O)Nc1nc3ccccc3s1)[C@]1(C(=O)Nc3ccccc31)[C@H]2c1ccc(O)cc1	0.164	0.0275 (inactive)	0.156	-0.0873	0.36	1.66	0.293	1.02	0.701	1.07
CC(C)c1ccc(NN2C(C(O)c3c(F)cccc3Cl)C=CC3C(=O)N(c4ccccc4)C(=O)C32)cc1 (stereo not given)	0.913	-0.193 (inactive)	0.704	0.395	0.187	2.26	0.584	1.14	-0.297	1.11
O=c1cccc(CCc2ccccc2)o1	-0.284	0.338 (inactive)	-0.301	-0.0986	0.731	0.89	-0.397	0.854	0.146	0.283
Cc1cc(C)cc(N2C(=O)CS(=O)(=O)C2c2cccc([N+](=O)[O-])c2)c1 (stereo not given)	0.785	1.97 (inactive)	0.799	0.189	0.547	1.73	1.36	0.828	0.433	0.989
O=C1OCCC=C[C@H]2OC34C=CCN(Cc5ccccc5)C(=O)[C@H]3N(CCCCCO)C(=O)[C@@H]4C12 (stereo not given in full)	0.863	0.452 (inactive)	-0.28	-0.173	0.763	2.1	0.743	0.954	-1.32	-0.262
COCC1=C2[C@@H](CCc3ccccc3)OB(O)C[C@@H]2[C@@H]2C(=O)N(Cc3ccccc3)C(=O)[C@@H]2C1	0.818	-0.524 (inactive)	-0.102	-0.14	0.404	0.532	-0.0804	-0.42	0.137	-0.777
COC(=O)C[C@@H]1C[C@H](C)[C@]2(O1)C(=O)N(Cc1ccccc1)c1ccc(NC(C)=O)cc12	-0.211	-0.209 (inactive)	-0.116	-0.185	-0.153	0.117	-0.0791	-0.506	0.343	0.0104
CN1C=C(C(=O)OCCS(C)(=O)=O)C(C(=O)OCCS(C)(=O)=O)=CC(CCCO)=CC1C1CC1 (stereo not given)	0.846	-0.561 (inactive)	-0.0613	-0.108	0.826	0.606	-0.0075	-0.0704	-0.705	0.183
CCCCC(O)C1C=CC2C(=O)N(C3CCCCC3)C(=O)C2N1Nc1ccc(OC)cc1 (stereo not given)	0.739	0.258 (inactive)	0.11	-0.0894	0.511	1.53	0.56	1.19	-0.135	0.8
CCOC(=O)C1=C[C@@H](C(C)C)N(S(=O)(=O)c2ccc(C)cc2)[C@H]1c1ccc(C(C)C)cc1	0.822	0.376 (inactive)	0.0538	-0.0148	0.39	1.81	0.586	1.31	0.241	1.07
Cc1ccc([C@H]2[C@H](C(=O)O)[C@H](Sc3ccccc3)[C@@H](C(C)C)N2S(=O)(=O)c2ccc(C)cc2)cc1	0.907	0.497 (inactive)	0.249	0.0303	0.66	2.25	0.722	1.31	-0.299	1.09
CCOC(=O)C[C@H]1[C@H](OC(=O)c2ccccc2-c2ccccc2)[C@@H](NC(=O)c2ccc3ccccc3c2)c2cc(OCCCO)ccc2N1C(=O)c1ccc2ccccc2n1	0.43	-0.666 (inactive)	0.172	-0.14	0.124	0.806	-0.106	0.744	-0.0077	0.406
C=C(C(=O)CC[C@H](OC(C)=O)c1ccc(OCCO)cc1)C(C)C	0.531	0.277 (inactive)	0.0569	-0.132	0.708	0.354	1.15	0.564	0.615	0.846
C[N+](C)(C)CCCCCCNC(=O)[C@H]1C[C@H]2C(=O)N3CCC[C@H]3C(=O)N2[C@H]1c1ccc(O)cc1	-0.608	0.287 (inactive)	0.0039	-0.107	0.5	1.73	-0.379	0.485	0.472	0.709
COC(=O)C[C@H]1O[C@]2(C(=O)N(Cc3ccccc3)c3ccc(NC(C)=O)cc32)[C@@H](C)[C@@H]1[Si](C)(C)c1ccc(OC)cc1	0.298	-0.114 (inactive)	0.0485	-0.13	0.269	0.696	0.189	1.31	0.48	0.355
CCOC(=O)C[C@H]1[C@H](OC(=O)c2ccc(-c3ccccc3)cc2)[C@@H](NC(=O)Cc2ccc(OC)cc2)c2cc(OCCCO)ccc2N1C(=O)c1ccc2ccccc2n1	0.647	-1.15 (inactive)	0.0408	-0.0288	0.19	1.24	0.561	0.891	-0.62	0.762
COC(=O)[C@@]1(Cc2ccccc2)[C@H]2c3cc(C(=O)N4CCCC4)n(C)c3C[C@H]2CN1C(=O)c1ccccc1	1.06	0.363 (inactive)	0.347	-0.138	0.912	2.35	0.711	-0.0981	-1.18	1.07
